About 83,000 compounds went through this panel and 20% of them were active in at least one assay; those are over-represented in the sample as a whole.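 Plates (96-well) were seeded with cells, treated with compound at one concentration, and incubated for 48 hours before percent growth was determined.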 Activity calls are given as the source filed them. How the source made its calls: active means growth percent below 10; inactive means the rest.
Assays:
Assay in all cases: NCI-60 one-dose screen, 48 h (100 = growth as untreated, 0 = no growth, -100 = all killed)
Conditions in all cases: 10 µM unless noted
NCI-H23 lung = test system: NCI-H23 lung
NCI-H226 lung = test system: NCI-H226 lung
NCI-H322M lung = test system: NCI-H322M lung
HOP-62 NSCLC = test system: HOP-62 NSCLC
NCI-H460 lung = test system: NCI-H460 lung
HOP-92 NSCLC = test system: HOP-92 NSCLC
NCI-H522 lung = test system: NCI-H522 lung
A549/ATCC NSCLC = test system: A549/ATCC NSCLC
786-0 renal = test system: 786-0 renal
COLO 205 colon = test system: COLO 205 colon

Measured: growth

COc1cc2cc(C(=O)N3C[C@@H](CCl)c4c3cc(OC(=O)N(C)CCSSCCN3CCOCC3)c3ccccc43)[nH]c2c(OC)c1OC
active: NCI-H23 lung -66.9% | NCI-H226 lung -17.2% | NCI-H322M lung 1.49% | HOP-62 NSCLC -49.4% | NCI-H460 lung 0.904% | HOP-92 NSCLC -16.1% | NCI-H522 lung -42.8% | A549/ATCC NSCLC -9.46% | 786-0 renal -65% | COLO 205 colon -80.4%

COc1ccc(C2=Nc3c(N)nc(N)nc3NC(c3ccc(Oc4nc(Nc5ccc(F)cc5)nc(N(C)C)n4)c(OC)c3)C2)cc1 (stereo not given)
inactive: NCI-H23 lung 88.4% | NCI-H226 lung 77.4% | NCI-H322M lung 104% | HOP-62 NSCLC 82.5% | NCI-H460 lung 71% | HOP-92 NSCLC 16.6% | NCI-H522 lung 88% | A549/ATCC NSCLC 75.5% | 786-0 renal 52.6% | COLO 205 colon 91.6%

C/C(=N\Nc1ccc(S(N)(=O)=O)cc1)c1cnn(-c2cc(=O)[nH]c3ccc(Br)cc23)c1C
active: HOP-92 NSCLC -2.47% | NCI-H522 lung 5.07%
inactive: NCI-H23 lung 69.9% | NCI-H226 lung 62.3% | NCI-H322M lung 77.7% | HOP-62 NSCLC 63.4% | NCI-H460 lung 77.9% | A549/ATCC NSCLC 100% | 786-0 renal 85.9% | COLO 205 colon 85.5%

COc1ccc(CCC2NCCc3c(Br)c4c(c(OC)c32)OCO4)cc1 (stereo not given)
inactive: NCI-H226 lung 25.5% | NCI-H322M lung 14.6% | HOP-62 NSCLC 18.1% | HOP-92 NSCLC 15.6% | A549/ATCC NSCLC 24.2%
active: NCI-H23 lung -24.7% | NCI-H460 lung 9.1% | NCI-H522 lung 2.33% | 786-0 renal 8.08% | COLO 205 colon -37.5%

Cc1nc2sccn2c1-c1nnc(SCc2ccccc2)o1
inactive: NCI-H23 lung 86.1% | NCI-H226 lung 75.5% | NCI-H322M lung 90.4% | HOP-62 NSCLC 99.9% | NCI-H460 lung 99.6% | HOP-92 NSCLC 71.9% | NCI-H522 lung 78.2% | A549/ATCC NSCLC 91.2% | 786-0 renal 76.1% | COLO 205 colon 112%

COc1ccccc1Nc1nnc(-c2c[nH]c3ccccc23)o1
active: NCI-H522 lung -31.5% | 786-0 renal 9.22% | COLO 205 colon -38.8%
inactive: NCI-H23 lung 12.6% | NCI-H226 lung 47.1% | NCI-H322M lung 43.5% | HOP-62 NSCLC 26.3% | NCI-H460 lung 10.8% | HOP-92 NSCLC 16.1% | A549/ATCC NSCLC 21.9%

NS(=O)(=O)c1ccc(Nc2nc(SCC(=O)c3ccc(F)cc3)nc3ccccc23)cc1
inactive: NCI-H23 lung 41.8% | NCI-H226 lung 50.1% | NCI-H322M lung 58.7% | HOP-62 NSCLC 54.4% | NCI-H460 lung 36% | HOP-92 NSCLC 56.3% | NCI-H522 lung 42.1% | A549/ATCC NSCLC 53.8% | 786-0 renal 68.9% | COLO 205 colon 77%

COc1ccc(NC(=O)Cn2c(/C=C/c3cccc(Br)c3)nc3ccccc3c2=O)cc1
inactive: NCI-H23 lung 59.3% | NCI-H322M lung 58.1% | NCI-H460 lung 32% | HOP-92 NSCLC 11% | NCI-H522 lung 42.6% | A549/ATCC NSCLC 16.5% | COLO 205 colon 70.4%
active: NCI-H226 lung 6.61% | HOP-62 NSCLC 2.11% | 786-0 renal -44.4%

CCCCNc1ccc2c3c(cccc13)C(=O)N(NCC(O)COc1ccc3c(C)cc(=O)oc3c1)C2=O (stereo not given)
inactive: NCI-H23 lung 87.4% | NCI-H226 lung 87.5% | NCI-H322M lung 91% | HOP-62 NSCLC 97% | NCI-H460 lung 92.6% | HOP-92 NSCLC 78.2% | NCI-H522 lung 83.2% | A549/ATCC NSCLC 87% | 786-0 renal 101% | COLO 205 colon 92.2%

CCCSc1nnc(-c2c(C)nc3sccn23)o1
inactive: NCI-H23 lung 90.5% | NCI-H226 lung 66.6% | NCI-H322M lung 73.9% | HOP-62 NSCLC 112% | NCI-H460 lung 97.9% | HOP-92 NSCLC 73.8% | NCI-H522 lung 98.7% | A549/ATCC NSCLC 98.2% | 786-0 renal 92.8% | COLO 205 colon 118%

c1n[nH]cc1-c1nc2ccc3cn[nH]c3c2c2c1CCCC2
inactive: NCI-H23 lung 90.2% | NCI-H226 lung 46.4% | NCI-H322M lung 86.8% | HOP-62 NSCLC 79.9% | NCI-H460 lung 101% | HOP-92 NSCLC 85.2% | NCI-H522 lung 70.7% | A549/ATCC NSCLC 95.1% | 786-0 renal 110% | COLO 205 colon 102%

O=C1/C(=C/c2cccc3c2OCO3)Cc2c(F)cc(Br)cc21
inactive: NCI-H23 lung 97.2% | NCI-H226 lung 106% | NCI-H322M lung 113% | HOP-62 NSCLC 109% | NCI-H460 lung 117% | HOP-92 NSCLC 123% | NCI-H522 lung 104% | A549/ATCC NSCLC 111% | 786-0 renal 107% | COLO 205 colon 128%

CCOC(=O)c1ccc(NC(=S)NC(=O)c2ccc(NC(=O)C(C)C)cc2OC)cc1
inactive: NCI-H23 lung 15.9% | NCI-H226 lung 22.3% | NCI-H322M lung 74.9% | HOP-62 NSCLC 53.9% | NCI-H460 lung 44.5% | HOP-92 NSCLC 33.6% | NCI-H522 lung 30.9% | A549/ATCC NSCLC 80.2% | 786-0 renal 85.2% | COLO 205 colon 37.5%

CC(C)(C)OC(=O)N1C/C(=C\c2ccc(F)cc2)C(=O)/C(=C/c2ccc(F)cc2)C1
inactive: NCI-H322M lung 29.6% | HOP-62 NSCLC 14.6% | A549/ATCC NSCLC 35.3%
active: NCI-H23 lung -77.7% | NCI-H226 lung -43.8% | NCI-H460 lung 1.19% | HOP-92 NSCLC -30.5% | NCI-H522 lung -89% | 786-0 renal -74.8% | COLO 205 colon -47.2%

O=C(NN1C(=O)/C(=C/C=C/c2ccc([N+](=O)[O-])o2)SC1=S)c1ccc(O)cc1
active: NCI-H23 lung -85.7% | NCI-H226 lung -86.3% | NCI-H322M lung -78.5% | HOP-62 NSCLC -99.5% | NCI-H460 lung -54% | HOP-92 NSCLC -81% | NCI-H522 lung -98.1% | A549/ATCC NSCLC -81.5% | 786-0 renal -90.4% | COLO 205 colon -94.8%

O=C(CSc1nc2sc3c(c2c(=O)n1-c1ccc(Cl)cc1)CCCC3)NNC(=O)c1ccc(Br)cc1
inactive: NCI-H23 lung 55.6% | NCI-H226 lung 45.2% | NCI-H322M lung 52.7% | HOP-62 NSCLC 17% | NCI-H460 lung 76.9% | HOP-92 NSCLC 61.2% | NCI-H522 lung 64.4% | A549/ATCC NSCLC 82.6% | 786-0 renal 98.5% | COLO 205 colon 120%

Cc1ccc(C(=O)Nc2cc(-n3cnc(F)c3)cc(C(F)(F)F)c2)cc1C#Cc1cnc2cccnn12
inactive: NCI-H23 lung 44.8% | NCI-H226 lung 44.4% | NCI-H322M lung 97.9% | HOP-62 NSCLC 85.7% | NCI-H460 lung 70.5% | HOP-92 NSCLC 57.5% | NCI-H522 lung 64.6% | A549/ATCC NSCLC 66.5% | 786-0 renal 53.3% | COLO 205 colon 68.5%

COc1ccc(-c2cc(C)nc3[nH]c(=O)sc23)cc1
active: 786-0 renal 0.453%
inactive: NCI-H23 lung 74.3% | NCI-H226 lung 36.3% | NCI-H322M lung 68.4% | HOP-62 NSCLC 44.9% | NCI-H460 lung 52.4% | HOP-92 NSCLC 16.3% | NCI-H522 lung 61.8% | A549/ATCC NSCLC 52.8% | COLO 205 colon 119%

Oc1ccc(F)c(Nc2nc(SCCN3CCOCC3)nc3c2cnn3CC(Cl)c2ccc(Br)cc2)c1 (stereo not given)
active: NCI-H460 lung 3.31% | HOP-92 NSCLC 1.93%
inactive: NCI-H23 lung 26.3% | NCI-H226 lung 29.2% | NCI-H322M lung 80.2% | HOP-62 NSCLC 30.3% | NCI-H522 lung 29.2% | A549/ATCC NSCLC 23.9% | 786-0 renal 61.2% | COLO 205 colon 94.6%

CC1CCc2c(sc3nc(SCC(=O)c4cccc(Br)c4)n(-c4ccccc4)c(=O)c23)C1 (stereo not given)
inactive: NCI-H23 lung 11.3% | NCI-H226 lung 19.7% | NCI-H322M lung 74.5% | HOP-62 NSCLC 39.9% | NCI-H460 lung 55% | HOP-92 NSCLC 44% | NCI-H522 lung 40.3% | A549/ATCC NSCLC 92.3% | 786-0 renal 18.8% | COLO 205 colon 25.3%

CCc1ccc(SC2c3cc(OC)ccc3Oc3nc(N)c(C#N)c(N)c32)cc1 (stereo not given)
active: NCI-H23 lung -5.83% | NCI-H226 lung -6.69% | NCI-H322M lung -48% | HOP-62 NSCLC 1.33% | NCI-H460 lung 3.96% | HOP-92 NSCLC -38.5% | NCI-H522 lung -8.76% | A549/ATCC NSCLC -41.2% | 786-0 renal -54.6% | COLO 205 colon -68.9%

O=C(CSc1nc2ccccc2c(=O)[nH]1)Nc1ccccc1C(=O)O
inactive: NCI-H23 lung 104% | NCI-H226 lung 102% | NCI-H322M lung 101% | HOP-62 NSCLC 97.8% | NCI-H460 lung 118% | HOP-92 NSCLC 118% | NCI-H522 lung 107% | A549/ATCC NSCLC 112% | 786-0 renal 107% | COLO 205 colon 124%

O=S(=O)(c1nc(-c2ccc(Br)cc2)oc1-c1ccc(Cl)cc1)N1CCCC(O)C1 (stereo not given)
inactive: NCI-H23 lung 47.3% | NCI-H226 lung 60.4% | NCI-H322M lung 78.3% | HOP-62 NSCLC 102% | NCI-H460 lung 34.1% | NCI-H522 lung 49.2% | A549/ATCC NSCLC 47.6% | 786-0 renal 58.9% | COLO 205 colon 81%
active: HOP-92 NSCLC -14.5%

Cc1ccc(C2CC(c3ccc(NC(=S)Nc4ccccc4)cc3)=NN2c2ccc(S(N)(=O)=O)cc2)cc1 (stereo not given)
inactive: NCI-H23 lung 23.6% | NCI-H322M lung 45.6% | HOP-62 NSCLC 34.6% | NCI-H522 lung 15.8% | A549/ATCC NSCLC 15.1% | 786-0 renal 18.6%
active: NCI-H226 lung -7.72% | NCI-H460 lung -11.1% | HOP-92 NSCLC 7.59% | COLO 205 colon -3.89%

CN1C(=O)/C(=C/c2ccco2)S/C1=N/c1nccs1
inactive: NCI-H23 lung 97.3% | NCI-H226 lung 113% | NCI-H322M lung 94.3% | HOP-62 NSCLC 108% | NCI-H460 lung 103% | HOP-92 NSCLC 114% | NCI-H522 lung 100% | A549/ATCC NSCLC 107% | 786-0 renal 97.6% | COLO 205 colon 121%

CN1CCc2c(sc3ncnc(N/N=C/c4cccc(Cl)c4Cl)c23)C1
inactive: NCI-H226 lung 134% | NCI-H322M lung 77.3% | HOP-92 NSCLC 58.4% | NCI-H522 lung 68.8%
active: NCI-H23 lung -6.68% | HOP-62 NSCLC -38.2% | NCI-H460 lung -71.1% | A549/ATCC NSCLC -70.1% | 786-0 renal -16.1% | COLO 205 colon -80.3%

Cn1ncc2c(N)nc(Oc3ccccc3-c3ccccc3)nc21
inactive: NCI-H23 lung 29.6% | NCI-H226 lung 45.2% | NCI-H322M lung 72.2% | HOP-62 NSCLC 57.9% | NCI-H460 lung 14.5% | HOP-92 NSCLC 62.4% | NCI-H522 lung 22.2% | A549/ATCC NSCLC 55.9% | 786-0 renal 52.6% | COLO 205 colon 33.9%
